Screens (PubChem BioAssay)
STAT3 inh – STAT3 signaling inhibition. U3A cells, IL-6 STAT3-luciferase reporter, luminescence; host cell line lacks STAT1. inhibition, % at 5.5 µM. 190,000 tested, 0.89% active. AID 862;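 active means inhibition above the mean inhibition across all screened compounds plus 3 SD, cut at about 44% in these data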
C8 TRAIL sens – caspase-8 TRAIL sensitization | NB7+C8 cells + TRAIL, ATPlite viability luminescence | inhibition (viability loss, TRAIL sensitization), % at 10 µM | 360,000 tested, 1% active | AID 624354;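 active means compounds causing at least 50% loss of cell viability in the single-dose screen, relative to plate controls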
Platelet DG rel – modulates dense granule release in human platelets. inhibition, %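 (compounds screened at 7.5 µM in platelet-rich plasma)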. human platelet-rich plasma, SFLLRN dense granule ATP release, luminescence. 300,000 tested, 0.22% active. AID 1663;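 active means mean replicate score, as percent of positive control, at or above 50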
PPC-1+TRAIL kill – PPC-1 cancer cell killing with TRAIL present | PPC-1 cells + TRAIL, ATPLite viability luminescence | cell killing (% activity), % at 4 µM or 5 µM | 220,000 tested, 0.41% active | AID 1443;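 active means cell killing above 50% in the first pass at 4 µM, then a duplicate retest at 5 µM averaging 50% or more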
STAT1 blocker – inhibitors of IFN-gamma induced STAT1 signaling. NIH 3T3 STAT1-luciferase reporter, luminescence. inhibition, % at 5.5 µM. 200,000 tested, 0.35% active;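 active means inhibition above a set limit, the mean inhibition across all tested compounds plus 3 SD, cut at about 34% in these data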
PPC-1 tox – PPC-1 cell cytotoxicity | shares compounds with PPC-1+TRAIL kill | PPC-1 viability, ATPlite luminescence, overnight | cytotoxicity, % at 5 µM | 1,200 tested, 50% active | AID 1447;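 active means reconfirmed compounds whose average cytotoxicity reaches 50% or more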
Large screens that a line does not name were inactive (follow-up assays come after a bar, where shown). In the library only some 1.6% were active in any assay of this set; here they are far more common.

CCc1ccccc1N(CC(=O)Nc1cccc(N(C)S(C)(=O)=O)c1)S(C)(=O)=O	none | PPC-1 tox inactive
Cc1cc(C(=O)Cn2nc(C(=O)O)c3ccccc3c2=O)c(C)n1C1CC1	none
COCCN1C(=O)CCC1(C)C(=O)Nc1c(C)cccc1C (centres undefined)	none (no result: STAT3 inh, Platelet DG rel, PPC-1+TRAIL kill, STAT1 blocker)
COC(C[C@@H]1O[C@H]1[C@H](O)[C@@H](C)OCc1ccccc1)OC	none (no result: STAT3 inh, C8 TRAIL sens, PPC-1+TRAIL kill, STAT1 blocker)
Cn1nc(C(C)(C)C)cc1C(=O)N1CCCC(c2cc(C(=O)Nc3ccccc3Cl)no2)C1 (centres undefined)	none (no result: STAT3 inh, Platelet DG rel, PPC-1+TRAIL kill, STAT1 blocker)
Nc1ccc(-c2nc3ccc(N)cc3o2)cc1	C8 TRAIL sens 68 | PPC-1 tox inactive
COc1ccc2nc(SCC(C)=O)c(C#N)cc2c1	none | PPC-1 tox inactive
CCN(CC)S(=O)(=O)c1cccc(C(=O)Nc2ccccc2C(=O)N2CCOCC2)c1	none | PPC-1 tox inactive
Brc1ccc(N=Nc2ccc3ccccc3n2)cc1	C8 TRAIL sens 91.7, Platelet DG rel 69.0, PPC-1+TRAIL kill 93.8 (no result: STAT3 inh, STAT1 blocker) | PPC-1 tox 93.4
O=C1NC(c2ccc(O)cc2)Nc2ccccc21 (centres undefined)	none (no result: STAT3 inh, PPC-1+TRAIL kill, STAT1 blocker)
O=C(c1ccc2c3n(nc2c1)-c1ccccc1CO3)N1CCOCC1	C8 TRAIL sens 51, Platelet DG rel 51 (no result: STAT3 inh, STAT1 blocker) | PPC-1 tox inactive
CNc1ncnc2c1ncn2[C@H]1CN(Cc2ccncc2)C[C@@H](CO)O1	none (no result: STAT3 inh, Platelet DG rel, PPC-1+TRAIL kill, STAT1 blocker)
Cc1ccc2nc(-c3ccc(NC(=O)COCC(=O)O)cc3)sc2c1	none (no result: STAT3 inh, STAT1 blocker)
CCCCNC(=O)CCC(=O)Nc1ccc2nc(N3CCC(C)CC3)cc(C)c2c1	none | PPC-1 tox inactive
O=S(=O)(c1cccc(Cn2nnc(-c3ccccc3)n2)c1)N1CCOCC1	none (no result: STAT3 inh, Platelet DG rel, PPC-1+TRAIL kill, STAT1 blocker)
Cc1ccc(-c2nn(-c3ccccc3)cc2/C=N/NC(=O)c2ccncc2)o1	none | PPC-1 tox inactive
Cc1ccc(NC(=S)Nc2cccc3cnccc23)cc1C	none | PPC-1 tox inactive
O=C(Nc1cccc(S(=O)(=O)C(F)F)c1)c1ccc(S(=O)(=O)N2CCCC2)cc1	none
Cc1cc(C)cc(OCC(=O)NNC(=O)CC(C)c2ccccc2)c1 (centres undefined)	none (no result: STAT3 inh, Platelet DG rel, PPC-1+TRAIL kill, STAT1 blocker)
